The values below come from the supplement of paper PMC10127200.

Where a name gives a salt, the structure may show the parent alone.

This test concerns FB. Description: Euclidean distance of Cell Painting phenotypic profile (signed KS, 77 features) to DMSO centroid (dimensionless distance); 5 or 10 uM (library dependent); higher = stronger phenotypic change vs DMSO (phenoactivity). To be noted: 48 h. An outline of the steps: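 Phenoactivity is defined as the Euclidean distance from a compound profile to the median vehicle profile. Each profile comprised 77 Harmony features, scored as signed Kolmogorov-Smirnov statistics versus same-plate vehicle wells, then plate-position corrected, correlation-weighted and replicate-averaged at the top dose. Five cancer lines and one healthy fibroblast line were exposed to library compounds for 48 h at 10 or 5 uM (0.1% DMSO final).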
As for `O=c1cc(-c2ccccc2)oc2cc(O)c(O)c(O)c12` [Baicalein], the Euclidean distance stood at 2.7.
The result for `CC[C@H](Nc1ncnc2[nH]cnc12)c1nc2cccc(F)c2c(=O)n1-c1ccccc1` [CAL-101 (Idelalisib. GS-1101)] reads 1.79.
For `C[C@]12CC[C@H](O)CC1=CC[C@@H]1[C@@H]2CC[C@]2(C)C(n3cnc4ccccc43)=CC[C@@H]12` [Galeterone] the value was 1.35.
The result for `CC(=O)Nc1nc(C)c(-c2ccc(Cl)c(S(=O)(=O)NCCO)c2)s1` reads 2.98; that for `OCc1ccccc1` [Benzyl alcohol], 1.21.
Take `C[C@]12CCC(=O)C=C1C=C[C@@H]1[C@@H]2CC[C@@]2(C)[C@H]1CC[C@@]21CCC(=O)O1` [Canrenone]: the Euclidean distance is 1.33.
The result for `CN1C2CCCC1CC(NC(=O)c1nn(C)c3ccccc13)C2` (centres undefined) [Granisetron HCl] reads 1.04; that for `O=C(/C=C/c1ccc(O)c(O)c1)OCCc1ccccc1` [Caffeic Acid Phenethyl Ester], 1.78.
Regarding `C[C@H](N[C@@H](CCc1ccccc1)C(=O)O)C(=O)N1CCC[C@H]1C(=O)O` [Enalaprilat Dihydrate], the Euclidean distance was 0.927.
`O=c1c(-n2ccnn2)c[nH]n1-c1cc(N2CCOCC2)ncn1` [Molidustat (BAY 85-3934)] had an Euclidean distance of 1.09.
The compound `COCC(=O)Nc1cc(Sc2ccccc2)ccc1N=C(NC(=O)OC)NC(=O)OC` [Febantel] had an Euclidean distance of 1.06.
The compound `OCc1cc([C@@H](O)CNCCCCCCOCCOCc2c(Cl)cccc2Cl)ccc1O` [Vilanterol Trifenate] returned an Euclidean distance of 1.28.
The compound `Nc1c(CC(=O)O)cccc1C(=O)c1ccc(Br)cc1` [Bromfenac Sodium] yielded an Euclidean distance of 1.42.
Compound `COc1c(C)c2c(c(O)c1C/C=C(\C)CCC(=O)OCCN1CCOCC1)C(=O)OC2` [Mycophenolate Mofetil] registered an Euclidean distance of 3.32.
The compound `CO/N=C(\C(=O)N[C@@H]1C(=O)N2C(C(=O)O)=C(CSc3nc(C)c(CC(=O)O)s3)CS[C@H]12)c1csc(N)n1` [Cefodizime Sodium] displayed an Euclidean distance of 0.804.
For `CC(C)=CCOc1ccc(/C=C/C(=O)c2ccc(OCC=C(C)C)cc2OCC(=O)O)cc1` [Sofalcone] the value was 1.01; for `CC(C)(F)C[C@H](N[C@@H](c1ccc(-c2ccc(S(C)(=O)=O)cc2)cc1)C(F)(F)F)C(=O)NC1(C#N)CC1` [Odanacatib (MK-0822)], 0.656; for `CONC(=O)Nc1ccc(-c2sc3c(c2CN(C)C)c(=O)n(-c2ccc(OC)nn2)c(=O)n3Cc2c(F)cccc2F)cc1` [Relugolix], 1.4.
With `Cc1ccc(NC(=O)c2ccc(CN3CCN(C)CC3)cc2)cc1Nc1nccc(-c2cccnc2)n1` [Imatinib Mesylate (STI571)], the Euclidean distance is 2.28.
The result for `C#Cc1cccc(Nc2ncnc3cc(OCCOC)c(OCCO)cc23)c1` reads 2.87; that for `CC(C)(O)c1cc(Nc2cc(Oc3cn(C4CC4)nc3C3CCOCC3)ccn2)ccn1`, 1.38; that for `Cc1cc(Nc2nc(N[C@@H](C)c3ccc(F)cc3)c(C#N)cc2F)n[nH]1`, 2.42.
`Nc1nc(F)nc2c1ncn2[C@@H]1O[C@H](CO)[C@@H](O)[C@@H]1O` [Fludarabine]: the Euclidean distance came out at 1.81.
`Nc1nc2c(ncn2COC(CO)CO)c(=O)[nH]1` [Ganciclovir] displayed an Euclidean distance of 1.25.
The result for `Cc1cc(NS(=O)(=O)c2ccc(N)cc2)nc(C)n1` [sulfaisodimidine] reads 0.948.
The result for `O=C(c1ccc(C(=O)N2CCC(N3CCCC3)CC2)c(Nc2ccccc2)c1)N1CCC(N2CCCC2)CC1` reads 0.904; that for `O=C(N/N=C/c1ccc([N+](=O)[O-])o1)c1ccc(O)cc1` [Nifuroxazide], 1.33; that for `CCCCCCCCOc1ccccc1C(=O)Nc1ccc(C(=O)OCC[N+](C)(CC)CC)cc1` [Otilonium Bromide], 1.24.
For `c1ccc(-c2ccc(C(c3ccccc3)n3ccnc3)cc2)cc1` (centres undefined) [Bifonazole] the value was 1.17; for `O=C(O)CCCc1cc2cc(Cl)ccc2n1S(=O)(=O)c1ccc2ncsc2c1` [Lanifibranor(IVA-337)], 0.874; for `CCC[C@H](N[C@H]1CCc2cc(F)cc(F)c2C1)C(=O)Nc1cn(C(C)(C)CNCC(C)(C)C)cn1`, 0.705.
In the case of `CNS(=O)(=O)CCc1ccc2[nH]cc(C3CCN(C)CC3)c2c1` [Naratriptan], the Euclidean distance worked out at 0.996.
In the case of `Cc1nc(Nc2ccc(F)cc2)nc(N2CCc3ccccc3C2C)c1C` (centres undefined) [Revaprazan Hydrochloride], the Euclidean distance was found to be 1.28.
For `NCc1ccc(S(N)(=O)=O)cc1` [Mafenide hydrochloride] the value was 0.654.
